Hck-Nef inh = human Hck-Nef kinase inhibition | P08631 | Recombinant Hck-YEEI plus Nef, Z-Lyte FRET kinase assay | inhibition, % at 20 µM | 0.68% of 220,000 active | AID 463187;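 active means Hck-Nef kinase inhibition above about 50%, limit read from the data; inactive means inhibition below that limit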;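 further: 0% = DMSO with Hck plus Nef and 100% = Hck alone without Nef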
Target sequence (P08631 whole entry, looked up): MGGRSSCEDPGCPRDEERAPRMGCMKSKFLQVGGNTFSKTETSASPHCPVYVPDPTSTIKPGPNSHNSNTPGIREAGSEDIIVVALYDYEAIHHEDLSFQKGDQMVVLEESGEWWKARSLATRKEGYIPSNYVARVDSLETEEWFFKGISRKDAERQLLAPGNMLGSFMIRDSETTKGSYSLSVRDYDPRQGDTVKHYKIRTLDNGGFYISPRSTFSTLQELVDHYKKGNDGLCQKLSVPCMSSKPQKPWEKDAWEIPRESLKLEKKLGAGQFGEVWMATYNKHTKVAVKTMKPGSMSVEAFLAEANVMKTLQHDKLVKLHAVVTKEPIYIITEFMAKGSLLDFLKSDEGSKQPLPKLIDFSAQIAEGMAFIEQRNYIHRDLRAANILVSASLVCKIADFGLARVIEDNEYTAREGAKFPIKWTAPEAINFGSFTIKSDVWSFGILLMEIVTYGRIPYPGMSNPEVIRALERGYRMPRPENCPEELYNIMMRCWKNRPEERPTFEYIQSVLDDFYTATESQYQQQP
PREPL inh = inhibits the human prolyl oligopeptidase-like enzyme | inhibition, % at 5.96 µM | Q4J6C6 | AID 2751 | 0.68% of 320,000 active | recombinant PREPL, fluorescence polarization activity-based probe; in the data active means inhibition above about 43%;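 further: 0% = enzyme with DMSO and 100% = wells lacking enzyme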
LYPLA1 counter = LYPLA1 (human) inhibition in PME1 counter-screen. O75608. AID 2174. recombinant LYPLA1, FP-Rh probe fluorescence polarization. 0.16% of 320,000 active. inhibition, % at 5.9 µM;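 active means inhibition above the mean of all tested compounds plus 3 SD, set per campaign, cut at about 14% in these data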;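 further: inhibitors block serine hydrolase probe labeling of LYPLA1 so polarization falls; 0% = enzyme with DMSO and 100% = wells lacking LYPLA1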
p97 ATPase inh = blocks human p97 ATPase activity; P55072; recombinant p97 ATPase, Kinase-Glo ATP luminescence, 3 h; 0.42% of 220,000 active; AID 1481; inhibition, % at 8 µM; in the data active means inhibition above about 15%;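 further: 0% = DMSO vehicle and 100% = wells lacking enzyme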
Rin1-Abl PPI inh = inhibitors of human Rin1-Abl protein interaction. TR-FRET Rin1/Abl binding, biochemical. 0.4% of 360,000 active. inhibition, % at 7.35 µM. AID 588664. P00519+Q13671; in the data active means inhibition above about 5%, passing the limit was not always enough
LYPLA2 inh = blocks human lysophospholipase 2, a PME1 counter-screen; recombinant LYPLA2, FP-Rh probe fluorescence polarization; AID 2177; O95372; 0.38% of 320,000 active; inhibition, % at 5.9 µM;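 active means inhibition above the screen-wide mean plus 3 SD, limit set per campaign, cut at about 26% in these data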;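 further: 0% = LYPLA2 with DMSO and 100% = wells lacking LYPLA2 enzyme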
Rin1-Abl confirm = Rin1-Abl interaction inhibition confirmation. shares compounds with Rin1-Abl PPI inh. TR-FRET Rin1-Abl binding, purified proteins. inhibition, % at 7.35 µM. 49% of 1,300 active. AID 602124
GFP quench = GFP fluorescence interference artifact. shares compounds with Rin1-Abl PPI inh. inhibitors/quenchers counterscreen. 8.5% of 1,300 active. inhibition, % at 6.75 µM;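 further: ABL1-eGFP fusion protein alone without its partner RIN1-SBP; 0% = protein with vehicle and 100% = wells lacking protein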
GFP quench dose = quenches GFP in dose response, Rin1-Abl counter-screen; shares compounds with Rin1-Abl PPI inh; GFP fluorescence interference/quenching counterscreen; IC50, µM; 230 tested, under 10 active; AID 602182; call rule not given here;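 further: ABL1-eGFP fusion protein alone without its RIN1 binding partner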
* = called active by the depositor; / = no result shown; ! = not confirmed by another sample. In the library only some 1.7% were active in any assay of this set; here they are far more common. Unless noted, no stated cut-off is given here; in the data, active means inhibition above about 6.5%; inactive means the rest.

SMILES	Hck-Nef inh	PREPL inh	LYPLA1 counter	p97 ATPase inh	Rin1-Abl PPI inh	LYPLA2 inh	Rin1-Abl confirm	GFP quench	others
COc1ccc(S(=O)(=O)Nc2ccc3c(c2)C(=O)N([C@H](C)CO)C[C@H](C)[C@@H](CN(C)S(=O)(=O)c2c(C)noc2C)O3)cc1	/	-2.9	/	/	0.2	/	/	/
Cc1ccsc1/C=N/N=C/c1sccc1C	/	11.4	3.8	/	-0.8	0.0	/	/
CCOc1ccc(NS(=O)(=O)c2ccc(C(=O)N3CC(C)OC(C)C3)cc2)cc1 (stereo not given)	/	13.5	-0.1	/	8.9*	-3.1	9.7*	-0.1
CN(C)c1ncnc2c1ncn2[C@H]1CN(Cc2ccc(Cl)cc2)C[C@@H](CO)O1	/	/	/	/	6.9*	/	3.3	-2.8
C[C@@H]1CN([C@H](C)CO)C(=O)Cc2cc(NC(=O)CCC(F)(F)F)ccc2O[C@@H]1CN(C)S(=O)(=O)c1ccccc1	/	/	/	/	1.5	/	/	/
Oc1c(CN2CCCCC2)cc(Br)c2cccnc12	1.0	41.2	0.1	2.9	11.4*	0.8	8.0*	2.3
Cn1c(CNc2ccc(Cl)cc2)nc2ccccc21	-0.2	15.5	-2.3	-6.0	0.8	-2.7	/	/
COC(=O)c1ccc(COC(=O)c2ccc(CO)cc2)o1	-0.5	-0.3	-1.6	-6.3	7.3*	-2.2	5.8	-0.9
O=C1/C(=C\c2ccccn2)SC(=S)N1Nc1ncc(C(F)(F)F)cc1Cl	0.8	9.2	-4.3	0.6	-0.4	-4.1	/	/
Cc1cccc(C)c1NC(=O)CCCCCC1NC(=O)NC1C (stereo not given)	-19.9	7.1	5.2	-3.4	82.4*	6.7	91.0*	-0.3	GFP quench dose=>67.5
Cc1[nH]n(-c2ccccc2)c(=O)c1C(C[N+](=O)[O-])c1ccc(Br)cc1 (stereo not given)	1.9	5.8	2.7	-2.3	34.2*	4.0	-0.4	-0.1
Fc1cccc(F)c1/C=N/NC(=S)Nc1cccnc1	-1.0	-2.0	4.7	-1.0	3.4	1.0	/	/
Cn1c(=O)c2c(nc(-n3ccnc3)n2Cc2ccccc2)n(C)c1=O	-1.3	10.0	-0.4	1.4	14.8*	-0.9	12.9*	1.4
CN(C)c1ccc(CNC(=O)C2Cc3c(-c4cccc(C(N)=O)c4)ccnc3O2)cc1 (stereo not given)	/	/	/	/	7.0*	/	7.2*	-1.9
CCc1cc2c3c(c(=O)oc2cc1OC(C)C(=O)O)CCCC3 (stereo not given)	/	-2.5	1.4	/	1.3	2.7	/	/
CN(C(=O)c1ccc(NC(=O)Cc2ccc(NC(=O)C3CCN(C(=O)CCc4ccccc4)CC3)cc2)cc1)C1CC1	/	10.5	1.3	/	11.7*	1.8	17.1*	-0.4
Oc1ccc(C=NNC(=S)Nc2ccc(F)cc2)c(O)c1	/	/	/	/	-2.3	/	/	/
COC(=O)c1ccc(COC(=O)C23CC4CC(CC(O)(C4)C2)C3)o1	0.1	6.8	3.9	6.2	19.7*	15.2	16.7*	0.7	GFP quench dose=>67.5
Cn1c(=O)[nH]c(=O)c2c1nc(NCc1ccco1)n2Cc1ccccc1Cl	18.6	9.1	0.1	1.2	13.2*	1.8	17.5*	-1.1	GFP quench dose=>67.5
COc1cccc(C(=O)NCC(=O)N2CCC3(CC2)NCCc2[nH]cnc23)c1OC	/	0.1	5.1	/	2.3	1.3	/	/
Cc1[nH]n(-c2ccccc2)c(=O)c1C(c1ccc(C(=O)O)cc1)c1c(C)[nH]n(-c2ccccc2)c1=O	10.2	6.9	0.5	13.7	16.7*	1.1	-0.2	2.0
Oc1ccc(C2CNCCc3c2cc(O)c(O)c3Cl)cc1 (stereo not given)	/	0.6	2.8	/	18.4*!	5.1	30.4*	8.4*
COc1ccc(OC)c(C(=O)COC(=O)c2[nH]c(C)c(C(C)=O)c2C)c1	/	/	/	/	0.8	/	/	/
NCCNC(=O)Cc1ccc(NC(=O)Cc2ccc(Nc3ncnc4c3ncn4[C@@H]3O[C@H](CO)[C@@H](O)[C@H]3O)cc2)cc1	/	7.1	-1.9	/	16.2*	-3.5	27.7*	-1.9
CCc1cccc(NC(=O)CN(c2ccc(C)cc2)S(=O)(=O)c2c(C)noc2C)c1	/	4.9	-11.1	/	-1.0	-7.4	/	/
SMILES	Hck-Nef inh	PREPL inh	LYPLA1 counter	p97 ATPase inh	Rin1-Abl PPI inh	LYPLA2 inh	Rin1-Abl confirm	GFP quench	others
COCCNC(=O)c1cc2c3ccccc3n(C)c2s1	1.0	12.2	-2.5	2.0	31.2*	2.8	22.1*	-1.2	GFP quench dose=>67.5
CCN1CCN(C(=O)c2cc(S(=O)(=O)N3CCCCC3)ccc2Cl)CC1	/	-5.1	-2.3	/	0.7	0.0	/	/
COc1ccccc1/C=[N+](\[O-])C1SC(=S)N(C)C1(C)C (stereo not given)	16.4	-1.3	1.2	6.6	6.8*	-4.8	-3.2	0.0
COc1ccc(C(=O)Nc2ccc(O)cc2C(=O)O)cc1	7.7	2.4	-0.5	13.6	10.9*	-3.4	9.8*	1.8
CCN(C1CCCCC1)S(=O)(=O)c1ccc(-n2cnnn2)c(C)c1	/	9.8	4.8	/	13.8*	-0.3	-0.9	0.3
Cc1ccc2[nH]c(=O)c(C3C(C#N)=C(N)Oc4c3ccc3cccnc43)cc2c1 (stereo not given)	-0.3	5.4	-3.6	1.0	9.8*	-7.1	2.2	5.9
Cc1ccc(S(=O)(=O)N2CCOCC2)cc1NC(=O)CN(C)C1CCS(=O)(=O)C1 (stereo not given)	4.9	17.2	2.0	-2.3	0.5	5.6	/	/
Cc1ccc(S(=O)(=O)N2CCN(C(=O)CSc3ccccn3)CC2)c(C)c1	/	-6.7	0.2	/	8.2*	2.3	1.6	-0.2
CCOc1cc(CNc2ccc(N3CCN(C(C)=O)CC3)cc2)cc(Br)c1OC	11.5	12.2	5.2	0.5	-2.2	2.6	/	/
CCc1cc(=O)oc2cc(C)cc(OC(C)C(=O)NCCCN3CCCC3=O)c12 (stereo not given)	/	0.1	-0.4	/	-1.9	9.5	/	/
O=C(CCc1ccc(S(=O)(=O)N2CCOCC2)cc1)N/N=C/c1ccc(O)c(O)c1O	27.0	4.4	-4.9	5.4	12.5*	5.1	10.7*	9.4*
O=C(N/N=C/c1cn(Cc2cccc(F)c2)c2ccccc12)c1cc(O)cc(O)c1	/	/	/	/	14.4*	/	8.7*	10.2*
Oc1ccc(/C=N/N=C/c2ccc(O)c(O)c2)cc1O	/	13.2	-9.8	/	23.5*	-10.3	56.8*	16.2*
COc1ccccc1/C=C/CN1CCC(Oc2ccc(C(=O)N3CCCC3)cc2)CC1	/	18.6	3.5	/	4.0	17.1	/	/
C[C@@H]1NC(=O)N[C@@H]1CCCCCC(=O)O	/	-2.4	-1.5	/	91.6*	3.6	95.3*	0.5	GFP quench dose=>67.5

Screening data deposited in PubChem by several laboratories.
